# Source: PubChem BioAssay (NCI)
# This is part of a sample that, as a whole, favours compounds with a hit. Of some 83,000 tested, about 20% had one in any assay.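 A percent growth of 40 corresponds to 60% growth inhibition; 0 means no net growth; -100 means all cells died. Active threshold: below 10.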 Values without a mark were called inactive. Active and inactive are the calls of the source.
# Tests used:
# Experiment in all cases: NCI-60 one-dose screen, 48 h (100 = growth as untreated, 0 = no growth, -100 = all killed)
# Conditions in all cases: 10 µM unless noted
# DU-145 prostate = tested on: DU-145 prostate
# K-562 leukemia = tested on: K-562 leukemia
# MALME-3M melanoma = tested on: MALME-3M melanoma
# MDA-MB-231 breast = tested on: MDA-MB-231 breast
# RXF 393 renal = tested on: RXF 393 renal
# SF-268 CNS = tested on: SF-268 CNS
# SF-295 CNS = tested on: SF-295 CNS
# SF-539 CNS = tested on: SF-539 CNS
# UACC-257 melanoma = tested on: UACC-257 melanoma
# M14 melanoma = tested on: M14 melanoma
# HCT-15 colon = tested on: HCT-15 colon
# HT29 colon = tested on: HT29 colon
# SNB-75 CNS = tested on: SNB-75 CNS
# SNB-19 CNS = tested on: SNB-19 CNS
# U251 CNS = tested on: U251 CNS
# PC-3 prostate = tested on: PC-3 prostate
# SK-MEL-5 melanoma = tested on: SK-MEL-5 melanoma
# UACC-62 melanoma = tested on: UACC-62 melanoma
# LOX IMVI melanoma = tested on: LOX IMVI melanoma
# SK-MEL-28 melanoma = tested on: SK-MEL-28 melanoma
Structure (SMILES),growth (DU-145 prostate),growth (K-562 leukemia),growth (MALME-3M melanoma),growth (MDA-MB-231 breast),growth (RXF 393 renal),growth (SF-268 CNS),growth (SF-295 CNS),growth (SF-539 CNS),growth (UACC-257 melanoma),growth (M14 melanoma),growth (HCT-15 colon),growth (HT29 colon),growth (SNB-75 CNS),growth (SNB-19 CNS),growth (U251 CNS),growth (PC-3 prostate),growth (SK-MEL-5 melanoma),growth (UACC-62 melanoma),growth (LOX IMVI melanoma),growth (SK-MEL-28 melanoma)
O=C(O)COc1ccc(F)cc1,109%,97.1%,107%,100%,107%,93.6%,102%,96.9%,102%,109%,104%,93.8%,99.8%,99.8%,102%,96.2%,102%,102%,99%,116%
COc1ccc(S(=O)(=O)NC2c3ccccc3CC2O)cc1OC (stereo not given),111%,102%,110%,112%,117%,93.6%,98.3%,101%,111%,99.1%,102%,107%,80.1%,98.6%,102%,97.8%,103%,96.2%,102%,114%
O=C1/C(=C/c2ccc(Br)cc2)COc2ccc(O)cc21,101%,9.11% (active),91.7%,85.9%,95.9%,89.8%,100%,92.5%,103%,83.7%,42.5%,28.9%,92.7%,87.3%,57%,77.4%,96%,79.3%,-1.48% (active),97.7%
Nc1n[nH]c2cccc(C#Cc3cccc(C(=O)Nc4ccc(Cl)c(C(F)(F)F)c4)c3)c12,83.6%,6.22% (active),14.9%,40.4%,66.9%,61.7%,66.6%,33.5%,48.2%,23%,56.4%,26%,65.7%,89.1%,69%,59.6%,46.7%,22.2%,18.1%,24.7%
Cc1nc2c(c(-c3ccccc3)n1)Cc1c(ccc3ccccc13)O2,115%,132%,126%,83%,105%,94.8%,112%,96.7%,113%,104%,107%,89.1%,92.2%,110%,102%,87.5%,70.8%,83.8%,91.5%,107%
Cc1cccc(CN(Nc2ccccc2)c2ccccc2)n1,107%,87.5%,89.8%,118%,96.3%,101%,118%,96.6%,98.7%,105%,92.1%,96.3%,93.1%,106%,91.4%,85.7%,97.9%,96.3%,98.5%,98.7%
N#Cc1nn(-c2ccccn2)c(N)c1C#N,104%,94%,103%,109%,127%,97.2%,96.2%,97.2%,103%,102%,102%,86.4%,87.3%,101%,103%,95.4%,104%,99.1%,101%,105%
COc1nc2ccccc2cc1/C=[N+](\[O-])c1ccccc1,102%,13.5%,60.9%,57.5%,85.5%,65.5%,93.5%,34.2%,93%,39.6%,19%,70%,73%,81.8%,56%,60.3%,73.4%,62.8%,40.1%,101%
C=C(C)[C@@H]1CC[C@]2(C#N)CC[C@]3(C)[C@H](CC[C@@H]4[C@@]5(C)CCCNC(C)(C)[C@@H]5CC[C@]43C)[C@@H]12,65.5%,-26.2% (active),81%,57.6%,82.3%,87.1%,92.9%,84%,70.8%,64.4%,23%,9.37% (active),83.9%,78.6%,16.7%,68.7%,86.4%,88.6%,-44.3% (active),97.3%
O=C(O)CCCN1C(=O)CSC1=S,107%,103%,102%,107%,107%,93.9%,106%,102%,95.9%,93.3%,94.3%,108%,85.6%,102%,108%,95.3%,101%,96.2%,94.7%,105%
Clc1ccc(C2=Nn3c(nnc3-c3cc(Cl)cc(Cl)c3Cl)SC2)cc1,-16.6% (active),12.4%,44.4%,65.3%,66.2%,35%,14.8%,72.9%,71.5%,11.7%,32.3%,6.41% (active),31.7%,32.8%,20.9%,20.2%,0.698% (active),31.9%,39.8%,62.1%
O=C(O)c1nn(-c2ccc(Cl)cc2)nc1N1CCCC1,91.3%,87.2%,90%,101%,85.4%,98.3%,90.5%,96.1%,94.7%,96.7%,92.2%,104%,85.7%,103%,92.3%,95.4%,96.4%,99.6%,93.6%,105%
COc1cccc2cc(N(C)c3ncnc4ccccc34)ccc12,10.3%,9.92% (active),39.4%,31.3%,25.9%,30.2%,11%,-28.5% (active),25.3%,14.3%,11.1%,2.77% (active),34.8%,31.8%,11%,5.88% (active),-32.4% (active),23.4%,15.5%,33.3%
[2H]C([2H])([2H])Oc1ccc(/C=C/C(=O)/C=C(O)/C=C/c2ccc(OC([2H])([2H])[2H])c(OC([2H])([2H])[2H])c2)cc1OC([2H])([2H])[2H],59%,17.6%,79.2%,72%,59.4%,67.2%,39.5%,65.8%,84%,52.5%,14.3%,10.7%,45.7%,39.2%,19.5%,32.6%,11.6%,52%,14.5%,87.4%
N#C/C(=N\Nc1ccccc1)C(=O)Nc1cc(-c2ccccc2)nn1-c1ccccc1,51.5%,25.9%,4.67% (active),26.1%,36.9%,22.9%,11.4%,40.4%,12.3%,33.7%,13.1%,31.5%,68.2%,14.6%,8.34% (active),10%,-27.5% (active),14.2%,52.9%,44.9%
N#Cc1c(-c2ccc(Cl)cc2)nc(NN=Cc2cccc(Cl)c2)nc1N1CCOCC1,76%,35.1%,131%,90.6%,61.4%,90.3%,102%,79.1%,100%,84.6%,35.4%,40.4%,80.1%,104%,78.9%,73.5%,92.5%,98.1%,85.5%,106%
